In PubChem BioAssay (EPA / NIEHS):
Values joined by “and” are separate entries in the source; they are usually repeats but may differ in a detail not shown here. Equal values may be shown once. Active and inactive are the calls of the source. The calls were made as follows: active = hit-call score of the fitted dose curve at least 0.9, where 1 is the maximum; inactive = score below 0.9.

Assays:
[1] = BSK_hDFCGF_SRB: Viability Assessment in the BioMAP Diversity Plus: hDFCGF Assay (AID 2283061); details: primary human foreskin fibroblasts;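 also: cells exposed to compound for 24 h before the read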
In short: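 Primary human foreskin fibroblasts; 24 h post-dose; fixed 10% TCA, stained 0.1% SRB, A560 read; total protein as overt cytotoxicity measure; curves fit bidirectionally vs DMSO control.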

[2] = read-out: TIMP metallopeptidase inhibitor 1 (TIMP1), TIMP1 (gene 7076); test: BSK_hDFCGF_TIMP1: BioMAP Diversity Plus: hDFCGF Assay for TIMP metallopeptidase inhibitor 1 (TIMP1) Biomarker Activity (AID 2283062); details: primary human foreskin fibroblasts; actives raise or lower the signal
In short: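 ELISA readout of TIMP-1 from human dermal foreskin fibroblast cultures 24 h post-dosing. Curves were fitted in both directions against DMSO baseline, with SRB total-protein staining in parallel cultures as a cytotoxicity check.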

[3] = read-out: Monokine induced gamma interferon (MIG), CXCL9 (gene 4283); test: BSK_hDFCGF_MIG: BioMAP Diversity Plus: hDFCGF Assay for Monokine induced gamma interferon (MIG) Biomarker Activity (AID 2283063); details: primary human foreskin fibroblasts; actives raise or lower the signal
In short: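 Fibroblasts (human foreskin, primary) dosed, 24 h, MIG by ELISA; fit bidirectional vs DMSO.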

[4] = read-out: Matrix Metallopeptidase 1 (MMP1), MMP1 (gene 4312); test: BSK_hDFCGF_MMP1: BioMAP Diversity Plus: hDFCGF Assay for Matrix Metallopeptidase 1 (MMP1) Biomarker Activity (AID 2283064); details: primary human foreskin fibroblasts; actives raise or lower the signal
In short: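 Primary human foreskin fibroblasts in the hDFCGF system were dosed with test chemical, and MMP1 was measured by ELISA 24 h later. Values come from bidirectional curve fitting against the DMSO baseline.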

[5] = read-out: Vascular cell adhesion molecule 1 (VCAM1), VCAM1 (gene 7412); test: BSK_hDFCGF_VCAM1: BioMAP Diversity Plus: hDFCGF Assay for Vascular cell adhesion molecule 1 (VCAM1) Biomarker Activity (AID 2283065); details: primary human foreskin fibroblasts; actives raise or lower the signal;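 as to AC50: VCAM-1 protein level quantified by ELISA after 24 h chemical exposure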
In short: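 ELISA read-out of VCAM-1 on human skin fibroblasts, 24 h post-dose; gain or loss of signal fitted bidirectionally against DMSO baseline.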

[6] = read-out: Plasminogen activator inhibitor-1 (PAI1), SERPINE1 (gene 5054); test: BSK_hDFCGF_PAI1: BioMAP Diversity Plus: hDFCGF Assay for Plasminogen activator inhibitor-1 (PAI1) Biomarker Activity (AID 2283066); details: primary human foreskin fibroblasts; actives raise or lower the signal
In short: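 Human foreskin fibroblast primary cells, 24 h chemical exposure; PAI-1 measured by ELISA. Bidirectional fitting relative to DMSO; parallel cultures stained with SRB for total protein to flag overt cytotoxicity.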

[7] = read-out: Intercellular Adhesion Molecule 1 (ICAM1), ICAM1 (gene 3383); test: BSK_KF3CT_ICAM1: BioMAP Diversity Plus: KF3CT Assay for Intercellular Adhesion Molecule 1 (ICAM1) Biomarker Activity (AID 2283067); details: primary human keratinocytes with fibroblasts; actives raise or lower the signal
In short: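 ELISA readout of ICAM-1; KF3CT human skin co-culture (keratinocytes + foreskin fibroblasts), 24 h post-dose; gain/loss fit vs DMSO baseline.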

[8] = BSK_KF3CT_SRB: Viability Assessment in the BioMAP Diversity Plus: KF3CT Assay (AID 2283069); details: primary human keratinocytes with fibroblasts;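 also: total protein by sulforhodamine B staining as a cytotoxicity measure; read 24 h after compound addition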
In short: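 Human primary keratinocyte plus foreskin fibroblast co-culture exposed to chemicals for 24 h. Total protein measured by 0.1% sulforhodamine B staining after 10% TCA fixation, read at 560 nm; bidirectional fitting versus DMSO baseline.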

[9] = read-out: TIMP metallopeptidase inhibitor 2 (TIMP2), TIMP2 (gene 7077); test: BSK_KF3CT_TIMP2: BioMAP Diversity Plus: KF3CT Assay for TIMP metallopeptidase inhibitor 2 (TIMP2) Biomarker Activity (AID 2283071); details: primary human keratinocytes with fibroblasts; actives raise or lower the signal
In short: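 Co-culture of human primary keratinocytes and foreskin fibroblasts, measured 24 h after chemical dosing. TIMP-2 quantified by ELISA and fitted in both directions relative to DMSO. Cytotoxicity checked in parallel cultures by SRB total-protein staining.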

[10] = read-out: C-C motif chemokine 2 (Homo sapiens) (UniProt P13500); test: BSK_KF3CT_MCP1: BioMAP Diversity Plus: KF3CT Assay for Monocyte Chemoattractant Protein 1 (MCP1/CCL2) Biomarker Activity (AID 2283073); details: primary human keratinocytes with fibroblasts; actives raise or lower the signal
In short: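 KF3CT skin co-culture (keratinocytes/foreskin fibroblasts), 24 h post-dose; MCP-1 by ELISA; gain/loss of signal fit bidirectionally vs DMSO baseline.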

[11] = read-out: Matrix Metallopeptidase 9 (MMP9), MMP9 (gene 4318); test: BSK_KF3CT_MMP9: BioMAP Diversity Plus: KF3CT Assay for Matrix Metallopeptidase 9 (MMP9) Biomarker Activity (AID 2283074); details: primary human keratinocytes with fibroblasts; actives raise or lower the signal;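 as to AC50: MMP9 protein level quantified by ELISA in the co-culture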
In short: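 Keratinocyte plus foreskin fibroblast human primary skin co-culture was dosed with chemical and MMP-9 was quantified by ELISA 24 h later. Bidirectional curve fitting used DMSO as negative control and activity baseline.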

[12] = read-out: urokinase plasminogen activator (uPA), PLAU (gene 5328); test: BSK_KF3CT_uPA: BioMAP Diversity Plus: KF3CT Assay for urokinase plasminogen activator (uPA) Biomarker Activity (AID 2283075); details: primary human keratinocytes with fibroblasts; actives raise or lower the signal
In short: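 Human keratinocyte plus foreskin fibroblast primary co-culture exposed to chemical for 24 h. uPA levels were quantified by ELISA, and activity was fitted bidirectionally against a DMSO negative-control baseline.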

CD40, CD40 (gene 958) = test: BSK_LPS_CD40: BioMAP Diversity Plus: LPS Assay for CD40 Biomarker Activity (AID 2283076); details: primary human HUVEC with PBMC; actives raise or lower the signal
In short: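 ELISA readout of CD40 in HUVEC/PBMC co-culture (BSK_LPS system), 24 h post-dosing; bidirectional curve fit, DMSO baseline; parallel SRB total-protein staining for cytotoxicity.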

[13] = read-out: Interleukin-8 (IL8), CXCL8 (gene 3576); test: BSK_LPS_IL8: BioMAP Diversity Plus: LPS Assay for Interleukin-8 (IL8) Biomarker Activity (AID 2283078); details: primary human HUVEC with PBMC; actives raise or lower the signal
In short: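 HUVEC + PBMC co-culture, LPS-activated; test chemicals dosed, IL-8 read by ELISA at 24 h. Bidirectional curve fit vs DMSO baseline (gain or loss of signal).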

[14] = read-out: Interleukin-1 alpha (IL1a), IL1A (gene 3552); test: BSK_LPS_IL1a: BioMAP Diversity Plus: LPS Assay for Interleukin-1 alpha (IL1a) Biomarker Activity (AID 2283080); details: primary human HUVEC with PBMC; actives raise or lower the signal
In short: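 HUVEC/PBMC co-culture, LPS system; 24 h after dosing; IL-1a by ELISA; gain or loss of signal fitted bidirectionally vs DMSO baseline.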

[15] = read-out: Monocyte Chemoattractant Protein-1 (MCP1), CCL2 (gene 6347); test: BSK_LPS_MCP1: BioMAP Diversity Plus: LPS Assay for Monocyte Chemoattractant Protein-1 (MCP1) Biomarker Activity (AID 2283081); details: primary human HUVEC with PBMC; actives raise or lower the signal;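 as to AC50: secreted MCP-1 protein quantified by ELISA in culture supernatant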
In short: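 ELISA read-out of MCP-1 after 24 h chemical dosing of a human umbilical vein endothelial cell/peripheral blood mononuclear cell co-culture stimulated with LPS. Gain or loss of signal fitted relative to DMSO controls.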

[16] = read-out: Interferon-gamma inducible Protein 10 (IP10), CXCL10 (gene 3627); test: BSK_KF3CT_IP10: BioMAP Diversity Plus: KF3CT Assay for Interferon-gamma inducible Protein 10 (IP10) Biomarker Activity (AID 2283068); details: primary human keratinocytes with fibroblasts; actives raise or lower the signal
In short: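 Signal is secreted/surface IP-10 by ELISA in a human primary skin co-culture of keratinocytes and foreskin fibroblasts, taken 24 h post-dosing; DMSO served as negative control.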

[17] = BSK_LPS_SRB: Viability Assessment in the BioMAP Diversity Plus: LPS Assay (AID 2283079); details: primary human HUVEC with PBMC;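 also: total protein by sulforhodamine B absorbance as a cytotoxicity measure; measured one day after compound addition; fitted in both directions against DMSO so loss or gain of signal counts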
In short: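 HUVEC + PBMC co-culture, LPS-stimulated; compound 24 h. 10% TCA fix, 0.1% SRB stain, A560. Bidirectional fit vs DMSO.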

Measured: AC50

CC1COc2ccccc2N1C(=O)C(Cl)Cl (configuration not stated)
active: [1] 20 µM | [4] 20 µM | [5] 1.78 µM | [6] 0.0533 µM | [11] 13.7 µM | [12] 0.0271 µM | CD40, CD40 (gene 958) 10.9 µM | [14] 13.2 µM | [15] 5.75 µM
inactive: [2] | [3] | [7] | [8] | [9] | [10] | [13]

CCCCC(CC)COCCC#N (configuration not stated)
active: [2] 20 µM | [5] 7.05 µM | [16] 5.08 µM | [15] 0.016 µM
not listed: [17]
inactive: all other assays above

COc1cc(C=O)ccc1OC(=O)C(C)C
not listed: [17]
inactive: all other assays above

Cc1cc(C2(c3cc(C)c(O)cc3C)OS(=O)(=O)c3ccccc32)c(C)cc1O
active: [6] 20 µM and 4.95 µM
not listed: [17]
inactive: all other assays above

CC(C)(COC(=O)c1ccccc1)COC(=O)c1ccccc1
active: [1] 31.5 µM | [2] 34.3 µM | [5] 16.1 µM | [6] 32.9 µM | CD40, CD40 (gene 958) 32 µM
not listed: [17]
inactive: all other assays above

CN(CCOc1ccc(CC2SC(=O)NC2=O)cc1)c1ccccn1 (configuration not stated)
active: [11] 3.97 µM | [12] 0.016 µM | CD40, CD40 (gene 958) 13 µM
not listed: [17]
inactive: all other assays above

CC(=O)/C=C/C1=C(C)CCCC1(C)C
not listed: [17]
inactive: all other assays above

CC(C)c1ccc(C(C)C)cc1
active: [1] 36.1 µM | [6] 36.2 µM | [9] 31.8 µM
not listed: [17]
inactive: all other assays above

CCCCCCCCCCCCCCCCCC(=O)OCC(CC)CCCC (configuration not stated)
not listed: [17]
inactive: all other assays above

C=C(C)C(=O)O[C@H]1C[C@@H]2CC[C@@]1(C)C2(C)C
active: [2] 20 µM | [3] 34.8 µM | [4] 34.8 µM | [5] 26.4 µM | [6] 12.8 µM | [7] 28.8 µM | [16] 16.9 µM | [8] 14.6 µM | [9] 10.2 µM | [10] 12.8 µM | [11] 20 µM | [12] 13.8 µM | CD40, CD40 (gene 958) 27.8 µM | [13] 31.2 µM | [14] 25.8 µM | [15] 31.1 µM

C=CCOC(=O)CCC1CCCCC1
inactive: all assays above

CCCCC/C=C/C=C/C=O
active: [1] 12.7 µM | [2] 12.7 µM | [3] 25.1 µM | [4] 20 µM | [5] 6.87 µM | [6] 8.82 µM | [7] 29.3 µM | [16] 29.4 µM | [8] 32.6 µM | [9] 24.3 µM | [10] 32.5 µM | [11] 26.8 µM | [12] 31.4 µM | CD40, CD40 (gene 958) 20 µM | [13] 32.6 µM | [14] 29.2 µM | [15] 33.5 µM

O=P(c1ccccc1)(c1ccccc1)c1ccccc1
not listed: [17]
inactive: all other assays above

Nc1cc([N+](=O)[O-])ccc1Cl
not listed: [17]
inactive: all other assays above

O=C=NC1CCC(CC2CCC(N=C=O)CC2)CC1 (configuration not stated)
active: [6] 25.6 µM | [12] 0.016 µM
not listed: [17]
inactive: all other assays above

O=C(O)c1cn(C2CC2)c2cc(N3CCNCC3)c(F)cc2c1=O
not listed: [17]
inactive: all other assays above

CNC[C@H](O)c1cccc(O)c1
active: [10] 0.0741 µM
not listed: [17]
inactive: all other assays above

COC(=O)c1ccc(C)cc1
not listed: [17]
inactive: all other assays above

CC(=O)Nc1ccccc1O
not listed: [17]
inactive: all other assays above

CCCCCCCCC=O
not listed: [17]
inactive: all other assays above

O=C1CCCCCCCCCCCCCCO1
active: [6] 20 µM | [7] 17.9 µM | [9] 20 µM | [10] 12.5 µM
not listed: [17]
inactive: all other assays above

CC(=O)O[C@]1(C(C)=O)CC[C@H]2[C@@H]3C[C@H](C)C4=CC(=O)CC[C@]4(C)[C@H]3CC[C@@]21C
active: [16] 2.55 µM
not listed: [17]
inactive: all other assays above

O=C(O)c1cn(-c2ccc(F)cc2)c2cc(N3CCNCC3)c(F)cc2c1=O
not listed: [17]
inactive: all other assays above

Cc1ccc2n[nH]nc2c1
inactive: all assays above

CCCCC(CC)COC(=O)/C=C\C(=O)OCC(CC)CCCC (configuration not stated)
active: [6] 7.23 µM
not listed: [17]
inactive: all other assays above

NCCNCCN
not listed: [17]
inactive: all other assays above
